Reference: PubChem BioAssay (Tox21)
Records with an inconclusive call do not appear. A call without a number means that no potency is given here. Unmarked numbers belong to inactive results. Calls of active or inactive are those of the source. Calls come from the whole dose curve; as a rule, active = well fitted curve in the direction sought with a large enough effect in the repeat runs; inconclusive = weak or mixed curves; inactive = no such curve, though single readings can be large; an effect the other way counts as inactive or inconclusive.

Experiments:
[1] = A CellTox Green Cytotoxicity Assay to monitor cytotoxicity in HepG2 cells - 32 hour (AID 1224883); note: nearly all actives have a fitted effect of over 50% in size; note: potency is the fitted concentration of half-maximal effect
Summary of the method: (§1)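 Continuous culture of HepG2 cells with a membrane-impermeant DNA dye; rising fluorescence marks dead cells. Compound exposure lasted up to 40 h at 37 C, with reads every 8 h from 0 h.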

[2] = A CellTox Green Cytotoxicity Assay to monitor cytotoxicity in HEK293 cells - 8 hour (AID 1224884); note: nearly all actives have a fitted effect of over 35% in size; note: potency is the fitted concentration of half-maximal effect
Summary of the method: (§2)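 Each value comes from one timepoint of a single continuous run in which HEK293 cells with CellTox Green were exposed to compound for up to 40 h at 37 C, dye fluorescence rising with cell death.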

[3] = qHTS RealTime-Glo MT Cell Viability Assay in HepG2 cells - 16 hour (AID 1224885); note: nearly all actives have a fitted effect of over 50% in size
Summary of the method: (§3)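 Luminescence read-out: viable HepG2 cells reduce a prosubstrate to a NanoLuc substrate, giving a signal proportional to live cell number. Reads taken at 0, 8, 16, 24, 32 and 40 h of compound exposure at 37 C.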

[4] = A CellTox Green Cytotoxicity Assay to monitor cytotoxicity in HEK293 cells - 16 hour (AID 1224888); note: nearly all actives have a fitted effect of over 35% in size; note: potency is the fitted concentration of half-maximal effect
Summary of the method: as §2

[5] = qHTS RealTime-Glo MT Cell Viability Assay in HepG2 cells - 0 hour (AID 1224889); note: nearly all actives have a fitted effect of over 50% in size; note: potency is the fitted concentration of half-maximal effect
Summary of the method: as §3

[6] = A CellTox Green Cytotoxicity Assay to monitor cytotoxicity in HepG2 cells - 8 hour (AID 1224890); note: nearly all actives have a fitted effect of over 45% in size
Summary of the method: as §1

[7] = qHTS RealTime-Glo MT Cell Viability Assay in HEK293 cells - 24 hour (AID 1224886); note: nearly all actives have a fitted effect of over 50% in size; note: potency is the fitted concentration of half-maximal effect
Summary of the method: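 Nonlytic real-time viability readout: viable cells convert prosubstrate to NanoLuc substrate, giving luminescence proportional to live cell number. HEK293, 600 cells/well, compound added after 5 h, continuous culture at 37 C.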

[8] = qHTS RealTime-Glo MT Cell Viability Assay in HEK293 cells - 8 hour (AID 1224887); note: nearly all actives have a fitted effect of over 50% in size; note: potency is the fitted concentration of half-maximal effect
Summary of the method: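 qHTS format; HEK293 cells with NanoLuc/prosubstrate reagent, 37 C/5% CO2 for 5 h pre-dosing; compounds 23 nL in DMSO; luminescence at each time point reflects viable cells.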

[9] = qHTS assay to identify small molecule antagonists of the estrogen receptor alpha (ER-alpha) signaling pathway using the BG1 cell line in the presence of 0.1 nM 17-beta-estradiol - cell viability counter screen (AID 1259241); note: nearly all actives have a fitted effect of over 40% in size; note: potency is the fitted concentration of half-maximal effect
Summary of the method: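 Cells were plated and left 24 hr, compounds in DMSO were pinned in, 17beta-estradiol was added to 0.1 nM final, and after 22 hr CellTiter-Fluor reagent was added for 30 min before fluorescence was read.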

[10] = qHTS assay to identify small molecule antagonists of the androgen receptor (AR) signaling pathway using the MDA cell line in the presence of 0.5 nM R1881 - cell viability counter screen (AID 1259242); note: nearly all actives have a fitted effect of over 45% in size; note: potency is the fitted concentration of half-maximal effect
Summary of the method: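 Fluorescence from CellTiter-Fluor, which reports protease activity of live cells, was read 30 min after reagent addition to MDA-kb2 cells that had been incubated 16 hr with compound and 0.5 nM R1881.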

Cc1ccc(-n2[nH]c(C)c(N=Nc3cccc(-c4cccc(C(=O)O)c4)c3O)c2=O)cc1C
Potency [1]: inactive | Potency [2]: inactive | Potency [3]: inactive | Potency [4]: inactive | Potency [5]: inactive | Potency [6]: inactive

CC(=O)O[C@@H]1C[C@@H]2CC[C@@]1(C)C2(C)C
Potency [1]: inactive | Potency [2]: inactive | Potency [7]: inactive | Potency [8]: inactive | Potency [4]: inactive | Potency [6]: inactive | Potency [9]: inactive | Potency [10]: inactive

CC(CN(C)C)CN1c2ccccc2CCc2ccccc21 (stereo unspecified)
Potency [1]: 23.9 µM (active) | Potency [2]: inactive | Potency [3]: inactive | Potency [4]: inactive | Potency [5]: inactive | Potency [9]: inactive | Potency [10]: inactive

CCCCCCCCCCCC(=O)N(CC)CC
Potency [1]: inactive | Potency [2]: inactive | Potency [7]: inactive | Potency [8]: inactive | Potency [4]: inactive | Potency [5]: inactive | Potency [9]: inactive | Potency [10]: inactive

CCOC(=O)C1=C(C)NC(C)=C(C(=O)OCC)C1c1ccccc1/C=C/C(=O)OC(C)(C)C
Potency [1]: inactive | Potency [2]: inactive | Potency [7]: inactive | Potency [8]: inactive | Potency [4]: inactive | Potency [5]: 3.38 µM (active) | Potency [9]: inactive | Potency [10]: inactive

NC(=O)c1nc(-c2cccc(-c3cc(F)ccc3OCC(F)(F)C(F)(F)F)c2)n[nH]1
Potency [1]: 43.6 µM (active) | Potency [2]: inactive | Potency [3]: inactive | Potency [4]: inactive | Potency [5]: inactive | Potency [9]: inactive | Potency [10]: inactive

CCOC(=O)CN
Potency [1]: inactive | Potency [2]: inactive | Potency [7]: inactive | Potency [8]: inactive | Potency [4]: inactive | Potency [5]: inactive | Potency [6]: inactive | Potency [9]: inactive | Potency [10]: inactive

O=C(c1ccccc1)c1cc(Cl)ccc1O
Potency [1]: inactive | Potency [2]: inactive | Potency [3]: inactive | Potency [4]: inactive | Potency [5]: inactive | Potency [6]: inactive | Potency [9]: inactive | Potency [10]: inactive

CCC1CCCCC1
Potency [1]: inactive | Potency [2]: inactive | Potency [7]: inactive | Potency [8]: inactive | Potency [4]: inactive | Potency [5]: inactive | Potency [6]: inactive | Potency [9]: inactive | Potency [10]: inactive

CC(=O)OC1CCCCC1
Potency [1]: inactive | Potency [2]: inactive | Potency [7]: inactive | Potency [8]: inactive | Potency [4]: inactive | Potency [5]: inactive | Potency [6]: inactive | Potency [9]: inactive | Potency [10]: inactive

Oc1cc2ccccc2cc1O
Potency [1]: inactive | Potency [2]: inactive | Potency [3]: inactive | Potency [6]: inactive | Potency [9]: inactive | Potency [10]: inactive

C/C=C/c1ccc(OC)c(OC)c1
Potency [1]: inactive | Potency [2]: inactive | Potency [7]: inactive | Potency [8]: inactive | Potency [4]: inactive | Potency [5]: inactive | Potency [6]: inactive | Potency [9]: inactive | Potency [10]: inactive

C=CC(=O)OCC(O)COc1ccccc1 (stereo unspecified)
Potency [1]: inactive | Potency [2]: inactive | Potency [7]: inactive | Potency [8]: inactive | Potency [4]: inactive | Potency [5]: inactive | Potency [6]: inactive | Potency [9]: inactive | Potency [10]: inactive

C=C(c1ccc(C(=O)O)cc1)c1cc2c(cc1C)C(C)(C)CCC2(C)C
Potency [1]: 43.6 µM (active) | Potency [2]: inactive | Potency [3]: inactive | Potency [5]: inactive | Potency [6]: inactive | Potency [9]: inactive | Potency [10]: inactive

CO[C@H]1C=CO[C@@]2(C)Oc3c(C)c(O)c4c(O)c(cc(O)c4c3C2=O)NC(=O)/C(C)=C\C=C/[C@H](C)[C@H](O)[C@@H](C)[C@@H](O)[C@@H](C)[C@H](OC(C)=O)[C@@H]1C
Potency [1]: inactive | Potency [2]: inactive | Potency [3]: inactive | Potency [7]: inactive | Potency [6]: inactive | Potency [9]: 27.5 µM (active)

CNC(=S)NN
Potency [1]: inactive | Potency [2]: inactive | Potency [3]: inactive | Potency [8]: inactive | Potency [5]: inactive | Potency [6]: inactive | Potency [9]: inactive | Potency [10]: inactive

O=C(O)CCn1c2c(c3ccccc31)C[C@H](NS(=O)(=O)c1ccc(F)cc1)CC2
Potency [1]: inactive | Potency [2]: inactive | Potency [7]: inactive | Potency [8]: inactive | Potency [4]: inactive | Potency [5]: inactive | Potency [6]: inactive | Potency [9]: inactive | Potency [10]: inactive

C/C=C/C(=O)C1=C(C)CCCC1(C)C
Potency [1]: inactive | Potency [2]: inactive | Potency [3]: inactive | Potency [8]: inactive | Potency [4]: inactive | Potency [5]: inactive | Potency [9]: inactive | Potency [10]: inactive

CN(C)c1ccc(N=Nc2ccccc2C(=O)O)cc1
Potency [1]: inactive | Potency [2]: inactive | Potency [7]: inactive | Potency [8]: inactive | Potency [4]: inactive | Potency [5]: inactive | Potency [6]: inactive | Potency [9]: inactive

COc1cc(C=C2CCC/C(=C\c3ccc(O)c(OC)c3)C2=O)ccc1O
Potency [1]: 21.3 µM (active) | Potency [2]: inactive | Potency [7]: 23.9 µM (active) | Potency [8]: 2.39 µM (active) | Potency [4]: inactive

C=C(C)CCCC
Potency [1]: inactive | Potency [2]: inactive | Potency [7]: inactive | Potency [8]: inactive | Potency [4]: inactive | Potency [5]: inactive | Potency [6]: inactive | Potency [9]: inactive | Potency [10]: inactive

CCCCOCC
Potency [1]: inactive | Potency [2]: inactive | Potency [3]: inactive | Potency [5]: inactive | Potency [6]: inactive | Potency [9]: inactive | Potency [10]: inactive

CCCCCCCCCCCCCC[n+]1ccccc1
Potency [1]: 11 µM (active) | Potency [2]: 54.9 µM (active) | Potency [7]: 6.16 µM (active) | Potency [8]: 54.9 µM (active) | Potency [4]: 54.9 µM (active) | Potency [5]: inactive | Potency [10]: 24.3 µM (active)

c1cc[nH]c1
Potency [1]: inactive | Potency [3]: inactive | Potency [7]: inactive | Potency [8]: inactive | Potency [4]: inactive | Potency [5]: inactive | Potency [6]: inactive | Potency [9]: inactive | Potency [10]: inactive

CN(C)CCCN1c2ccccc2Sc2ccc(C(F)(F)F)cc21
Potency [1]: 23.9 µM (active) | Potency [2]: inactive | Potency [7]: 21.3 µM (active) | Potency [4]: inactive | Potency [9]: inactive
